Experimental data from PubChem BioAssay AID449762 (Southern Research Specialized Biocontainment Screening …, 2010).
The campaign covered roughly 330,000 compounds. About 1,900 (0.58%) were called active. Another 4% or so got no clear call; they are omitted. The list is a sample of the results. Results with a measured potency or affinity are listed apart. Unmarked numbers belong to inactive results. No stated cut-off is given here; in the data, inconclusive means inhibition above about 70% without an active follow-up result; inactive means below that.

Test: M. tuberculosis growth inhibition, HTS (AID 449762);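 further: bacterial growth assessed after seven days of incubation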
Conditions: M. tuberculosis H37Rv growth inhibition, 7H9 media; at 25 µM; stronger effect = higher value

SMILES | inhibition [%]
CC(c1ccccc1)N1C(=O)C2C3C=CC(C4CC34)C2C1=O (centres undefined) | 0.61
CCN=C1NN=C(c2cc(C)n(Cc3ccco3)c2C)CS1 | -1.01
Cc1cc(C2=NNC(=NC3CC3)SC2)c(C)n1Cc1ccco1 | 63.5
CCCCn1c(CN2CCN(c3cccc(Cl)c3)CC2)nc2c1c(=O)[nH]c(=O)n2C | 62.7
CC1CCCN(C2(O)C(=O)Nc3ccc(Br)cc32)C1 (centres undefined) | 5.15
COCCN(C(=O)COC(=O)c1cc2ccccc2cc1OC)c1c(N)n(Cc2ccccc2)c(=O)[nH]c1=O | -2.06
COc1ccccc1OCC(=O)Nc1ccc(C(N)=O)cc1 | -3.41
CC(=Nc1cccc(O)c1)c1sc2ccccc2c1O | 11.9
CCCn1nc(C(=O)Nc2ccc(S(=O)(=O)Nc3nccs3)cc2)c2ccccc2c1=O | 8.73
O=C(Nc1ccccc1F)Nc1ccccc1Br | 4.25
CCOc1ccc(Br)cc1/C(C)=N\NC1=NCCN1 | -0.3
COc1ccc(Br)cc1/C(C)=N/NC1=NCCN1 | 1.92
CC(C)OCCCN1CC(=O)N2C(c3cccc([N+](=O)[O-])c3)c3[nH]c4ccccc4c3C[C@H]2C1=O (some centres undefined) | 19.4
CCCc1cc(-c2nc(N)ncc2-c2csc(C)n2)c(O)cc1OC | -5.66
CCc1cc(-c2nc(N)ncc2-c2ccc(Br)cc2)c(O)cc1OC | 14.9
CC(C)C(=O)Nc1nc2ccc(S(C)(=O)=O)cc2s1 | 4.62
O=C(O)c1ccc(-n2c(-c3ccccc3)n[nH]c2=S)cc1 | -4.35
CCN1CCN(Cc2ccccc2C)CC1 | -5.92
Cc1ccccc1CN1CCN(Cc2ccccc2)CC1 | -6.4
CCOC(=O)Cc1csc(SCc2nc3ccccc3c(=O)[nH]2)n1 | -2.6
CSC(=S)N/N=C/c1ccc(N(C)C)cc1 | 3.05
CSC(=S)N/N=C/c1ccc(Br)cc1 | 57.5
COc1ccccc1N1C(=O)CC(N(O)c2ccccc2)C1=O (centres undefined) | 7.06
COc1ccccc1N(O)C1CC(=O)N(c2ccc(F)cc2)C1=O (centres undefined) | 10.9

SMILES | inhibition [%]
Cc1ccc(/C=N/NC(=S)N2CCOCC2)cc1 | -4.55
S=C(N/N=C/c1ccc(Cl)cc1)N1CCOCC1 | 10.7
N#Cc1c(N)nc(Sc2ccc(Cl)cc2)c(C#N)c1-c1ccccc1Cl | 7.13
O=C(O)CCCNS(=O)(=O)Cc1ccccc1 | 2.38
COc1cc(OC)nc(Oc2ccccc2C(=O)Oc2ccc(C)cc2)n1 | -5.69
COc1cc(OC)nc(Oc2ccccc2C(=O)Oc2ccccc2Cl)n1 | 3.91
O=C(NCc1ccccc1)N1CCC(CO)(Cc2cccc(F)c2)CC1 | 1.55
CC(=O)c1sc(NC(=O)c2c(F)cccc2F)nc1-c1ccccc1 | 3.31
CCCCCOc1ccc(NS(C)(=O)=O)cc1 | -0.68
CCCOc1ccc(NC2=CC(=O)CC(C)(C)C2)cc1 | 0.84
COc1ccccc1NS(=O)(=O)c1ccc(O)c(C(=O)OCc2cccc([N+](=O)[O-])c2)c1 | -3.81
O=C(NCC1CCCO1)C(c1cccs1)N(Cc1ccccc1)C(=O)c1ccc(-c2ccccc2)[nH]1 (centres undefined) | 14.9
O=C(NCC1CCCO1)C(c1cccs1)N(Cc1cccs1)C(=O)c1ccc(-c2ccccc2)[nH]1 (centres undefined) | 0.19
COc1cc(NC(=S)NCCCO)c(OC)cc1Cl | -4.61
CC(=O)c1ccc(C(=O)N2CCCC(CCC(=O)N(C)CCc3ccccn3)C2)s1 (centres undefined) | -4.61
OCC1(Cc2cccc(C(F)(F)F)c2)CCN(Cc2cc(F)cc(F)c2)CC1 | 14
Cc1c(CN2CCC(CO)(Cc3ccccc3)CC2)c2ccccc2n1C | -7.19
O=C(CN(C(=O)CCC(=O)Nc1nccs1)c1ccc(F)cc1)NCc1ccccc1 | -3.51
CCOC(=O)Cn1cc(-c2ccccc2)nn1 | -3.68
O=c1cc(O)c2sc3nc(-c4ccccc4)cc(C(F)(F)F)c3c2[nH]1 | 5.22
Cc1cc(C(F)(F)F)c2c(n1)sc1c(O)cc(=O)[nH]c12 | -2.51
COc1cc(/C=C2\SC(=S)N(N3CCOCC3)C2=O)cc(OC)c1OC | 3.16
Cc1ccc(C(C)C)c(OCC(=O)NS(=O)(=O)c2ccc(Cl)cc2)c1 | -3.31
O=C(c1ccccc1)N1CCN2C(=O)c3ccccc3C12c1ccc(Cl)cc1 (centres undefined) | 4.61

SMILES | inhibition [%]
Cc1ccc(C(=O)N2CCN3C(=O)c4ccccc4C23c2ccc(Cl)cc2)cc1 (centres undefined) | 13.6
COc1cccc(NC(=O)Nc2ccc(Br)cn2)c1 | 4.97
O=c1cc(CSCc2ccc(Cl)cc2)[nH]c(=O)[nH]1 | -3.47
Cc1[nH][nH]c(=O)c1N=Nc1ccc(Cl)cc1 | -1.91
CCCNC(=O)c1onc(CSc2ccc(Cl)cc2)c1C(=O)NCCOC | -3.57
Nn1c(SCc2ccc([N+](=O)[O-])cc2)nc2ccccc2c1=O | 16.5
CCCCn1c(N)c(C(=O)OCC2CCCO2)c2nc3ccccc3nc21 (centres undefined) | 15.8
Nc1c(C(=O)OCC2CCCO2)c2nc3ccccc3nc2n1C1CCCCC1 (centres undefined) | 1.24
CCc1ccccc1N(CC(=O)NC1CCCCC1)C(=O)CNC(=O)c1ccco1 | 2.96
O=C(NCc1ccco1)C1CCCN(c2ncnc3c2nc2n3CCCCC2)C1 (centres undefined) | 1.1
O=C(O)C1CCN(S(=O)(=O)c2cccc3nsnc23)CC1 | 0.03
Cc1c(C(=O)NC(=S)NCC(C)C)oc2ccccc12 | -6.41
COc1ccc(C2c3ccc4ccccc4c3Oc3ncn(CCO)c(=N)c32)cc1OC (centres undefined) | 6.98
COc1ccccc1C1c2ccc3ccccc3c2Oc2ncn(CCCO)c(=N)c21 (centres undefined) | 5.41
COC(=O)Cn1c(C)nc([N+](=O)[O-])c1Br | 0.3
Cc1c(Br)c([N+](=O)[O-])nn1CC(=O)c1ccccc1 | -1.84
Cc1ccc(S(=O)(=O)NC(Cc2ccc(Cl)cc2)C(=O)O)cc1 (centres undefined) | 4.83
COc1ccccc1-c1c(C)oc2c(CN3CCOCC3)c(O)ccc2c1=O | 0.75
COc1cc(C(=O)N/N=C/c2ccsc2C)cc(OC)c1OC | 17.9
COc1ccc(Br)cc1/C=N/NC(=O)c1cc(OC)c(OC)c(OC)c1 | -3.85
Cc1ccc(CCNC(=O)C2CCN(S(=O)(=O)c3ccc4nc5c(c(C(=O)O)c4c3)CCCC5)CC2)cc1 | -1.27
Cc1nc2ncnn2c(Nc2ccc3c(c2)OCCO3)c1C | 6.9
COc1ccc(NC(=O)COC(=O)CCC2CCCCC2)cc1 | 8.09
O=C(C1=COCCO1)N1CCN(c2nc3ccc([N+](=O)[O-])cc3s2)CC1 | 1.78

SMILES | inhibition [%]
COc1ccc(Cl)c2sc(N3CCN(C(=O)C4=COCCO4)CC3)nc12 | 35.6
COc1ccc(NC(=O)COC(=O)/C=C/c2ccccc2[N+](=O)[O-])cc1OC | 0.41
Cc1sc2ncn(CC(=O)N3CCN(c4ccccn4)CC3)c(=O)c2c1S(=O)(=O)N1CCCCC1 | -2.75
FC(F)(F)c1ccc2c(c1)N(CCCN1CCN(CCCl)CC1)c1ccccc1S2 | 4.41
CN1CCN(CCCN2c3ccccc3Sc3ccc(S(=O)(=O)N(C)C)cc32)CC1 | 7.63
CS(=O)(=O)c1ccc(Cl)c(NC(=O)C2CC(=O)N(Cc3ccco3)C2)c1 (centres undefined) | 3.6
S=C(NC1CCCC1)N1CCN(c2ccccn2)CC1 | -3.07
CC1=NN(C(=O)c2ccccc2)C(O)(c2ccc(Br)cc2)C1 (centres undefined) | -3.64
CC1=NN(C(=O)c2ccc(Cl)cc2)C(O)(c2ccccc2)C1 (centres undefined) | 28
Cc1cccc(NC(=O)CNC(=O)c2sc3ccccc3c2Cl)n1 | -2.76
COc1ccc([C@@H]2CC=C(C(=O)O)[C@H](c3ccc(C(C)(C)C)cc3)N2S(=O)(=O)c2ccc(C)cc2)cc1OC | 4.96
CCS(=O)(=O)c1ccc2c(c1)N(S(C)(=O)=O)CC(C(=O)NC1CC1)O2 (centres undefined) | 0.09
O=C(O)Cn1c(=O)c(-c2ccccc2)nc2ccccc21 | -12.6
On1c(-c2ccccc2)nc2ccccc21 | 9.54
N#Cc1ccccc1S(=O)(=O)N1CCN(CC(O)COc2ccccc2F)CC1 (centres undefined) | 3.84
N=C1C(c2ccccc2)=C(O)CN1c1cccc2ccccc12 | -2.85
CCOc1ccc(/C=C2\SC(=S)N(N3C(=O)C4CC4C3=O)C2=O)cc1 (centres undefined) | -8.07
CCNC(=S)Nc1ccc2cn[nH]c2c1 | -5.21
CCc1ccc(NC(=S)Nc2ccc3cn[nH]c3c2)cc1 | 32
CCCCn1cnc2c(oc3ccccc32)c1=O | -0.57
Nc1nn(S(=O)(=O)c2ccccc2)cc1-c1cccc([N+](=O)[O-])c1 | 1.89
CN(C)[C@@H]1C(=O)C(C(N)=O)=C(O)[C@@]2(O)C(=O)C3=C(O)c4c(O)ccc(Cl)c4[C@@](C)(O)[C@H]3C[C@@H]12 | 5.01
